Source: PubChem
This excerpt belongs to a sample that is enriched for hits.
Dicer processing: inhibitors of Dicer pre-microRNA processing, primary screen, biochemical, cat-ELCCA, chemiluminescence. hit rate 6% among 47,000. AID 1347074, 2019. cat-ELCCA pre-miR-21 Dicer processing; hits give high values. z-score at 25 µM; in the data active = z-score above about 3, passing the limit was not always enough;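 note: plate controls were vehicle for no effect and no enzyme for full effect; higher signal means more uncleaved substrate so more Dicer inhibition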
* = called active by the depositor.

What do the screens show for `Cc1cc(C)c2nc(NCc3ccccc3O)sc2c1`?
Dicer processing: 2.9

What do the screens show for `O=S(=O)(c1ccc(Cl)cc1)n1cc2c(n1)CCOC2`?
Dicer processing: -0.47

Results for Cc1cc(C)cc(NC(=O)c2cc3n(n2)C(C(F)(F)F)CC(c2ccco2)N3)c1 (stereo unspecified) ?
Dicer processing: 1.71

How did O=C1c2ccccc2C(=O)N1CN(Cc1ccc2c(c1)OCO2)CN1C(=O)c2ccccc2C1=O do in these assays?
Dicer processing: -1.18

Results for CCCOC(=O)C1=C(C)NC2=C(C(=O)CC(C)(C)C2)C1c1ccc(OC)c(Br)c1 (stereo unspecified) ?
Dicer processing: 5.69

How did CCOc1ccc(C2Nc3ccccc3NC3=C2C(=O)CC(c2ccccc2)C3)cc1 (stereo unspecified) do in these assays?
Dicer processing: 3.63*

How did Clc1ccc2sc(Sc3ccccc3)nc2c1 do in these assays?
Dicer processing: -0.68

What do the screens show for `O=c1c(=O)n2c(nn1Cc1ccccc1Cl)sc1ccccc12`?
Dicer processing: -1.29

What do the screens show for `Cc1cc(N2C(=O)C3C4C=CC(C4)C3C2=O)no1` (stereo unspecified)?
Dicer processing: 3.66*

What do the screens show for `COc1cccc(OC)c1C(=O)Nc1c(C)c(N2CCCC2)cc2c1C(C)(C)CC2(C)C`?
Dicer processing: 1.59

Results for O=C1CC(C(=O)Nc2ccc(Br)cc2)n2c(nc3ccccc32)N1 (stereo unspecified) ?
Dicer processing: 5.06*

What do the screens show for `COc1nccnc1NS(=O)(=O)c1ccc(NC(=O)c2ccc(Br)cc2)cc1`?
Dicer processing: -0.45

Results for COc1ccc(NC(=O)Nc2nnc(-c3ccncc3)s2)cc1 ?
Dicer processing: 4.18*

Results for COC(=O)c1cc(Cl)cc2c1N[S@](=O)S2 ?
Dicer processing: -3.02

Results for N#Cc1cn(Cc2ccccc2)nn1 ?
Dicer processing: 0.4

Results for Cn1cnc2c(NCc3ccco3)ncnc21 ?
Dicer processing: -1.5

Results for CC(C)(O)C#Cc1ccc(C2NCCS2)cc1 (stereo unspecified) ?
Dicer processing: 259*

What do the screens show for `CC(C)(C)OC(=O)C(C)(C)ONC(=O)Nc1ccc(Cl)cc1Cl`?
Dicer processing: -1.29

How did C=CCNC(=S)NNC(=O)c1sc2nc(C)cc(C)c2c1N do in these assays?
Dicer processing: 4.17*

How did N/C(=N\S(=O)(=O)c1cc(Cl)sc1Cl)c1ccc(Cl)cc1 do in these assays?
Dicer processing: 1.42

What do the screens show for `COC(=O)c1cc(=O)n2c(-c3ccccc3)nnc2s1`?
Dicer processing: -0.52

How did Cc1ccc(S(=O)(=O)N2CCCCC2)cc1-c1nnc2c3ccccc3c(C)nn12 do in these assays?
Dicer processing: 1.08

Results for CC(C)(C)C(=O)c1cn(CC(=O)N2CCc3ccccc32)c2ccccc12 ?
Dicer processing: 2.52

What do the screens show for `COC(=O)c1ccc2ncccc2c1`?
Dicer processing: -0.59

What do the screens show for `CC(C)c1ccc(C2C3CCc4ccccc4C3=NN2CCO)cc1` (stereo unspecified)?
Dicer processing: 3.09*

What do the screens show for `Cc1cc(/C(N)=N/OC(=O)c2ccccc2)c(-c2ccccc2)o1`?
Dicer processing: -0.45

How did C=C1SC(Nc2cccc(Cl)c2)=NC1(CC)CC do in these assays?
Dicer processing: -0.74

What do the screens show for `CN1C(=O)CC(c2ccsc2)Sc2ccccc21` (stereo unspecified)?
Dicer processing: 0.73

What do the screens show for `Cc1[nH]c2ccccc2c1C(=O)CSc1nnc(C2CCCCC2)n1C`?
Dicer processing: 1.39

How did O=C(O)c1coc2c1/C(=N/Nc1c(Cl)cc(Cl)cc1Cl)CCC2 do in these assays?
Dicer processing: 3.77*

Results for Nc1ccc2oc(-c3ccc(F)cc3)nc2c1 ?
Dicer processing: 3.69*

Results for O=C(NNS(=O)(=O)c1cc(C(F)(F)F)cc(C(F)(F)F)c1)c1sccc1-n1cccc1 ?
Dicer processing: 0.59

Results for N#CC(C(=O)c1ccccc1Cl)=C1SCCS1 ?
Dicer processing: 0.33

How did CCc1nc2c(=O)n(C)c3c(c(=O)n(C)c(=O)n3C)c2o1 do in these assays?
Dicer processing: 0.28

What do the screens show for `CC1(C)C2=CC3(C)N(CC(=O)N2c2ccccc21)c1ccccc1C3(C)C` (stereo unspecified)?
Dicer processing: 2.48

What do the screens show for `COc1cc(N)c(Cl)cc1C(=O)OCCN1CCCCC1`?
Dicer processing: -0.67

How did Cc1ccc(C2=NC(C(F)(F)F)(C(F)(F)F)N=C(N(C)C)O2)cc1 do in these assays?
Dicer processing: 3.72*

How did COc1ccc(O)c(C2=NN3C(C2)c2cccc(OC)c2OC3c2ccc(OC)c(O)c2)c1 (stereo unspecified) do in these assays?
Dicer processing: 0.58

What do the screens show for `O/N=C/c1ncc(C(F)(F)F)cc1Sc1ccc(Cl)cc1`?
Dicer processing: -0.53

What do the screens show for `Cc1[nH]nc(NC2CCCCC2)c1[N+](=O)[O-]`?
Dicer processing: 1.05

How did COC(=O)c1sc(N(C)C)c(C#N)c1-c1ccc(Cl)cc1 do in these assays?
Dicer processing: 0.12

How did c1ccc(CCN2CN(Cc3cccnc3)Cn3c2nc2ccccc23)cc1 do in these assays?
Dicer processing: -0.97
